{
  "source": "PubChem BioAssay",
  "key": {"[1]": {"test": "growth inhibition of DIPG cells – cell-based, MIPE4.0 library, CellTiter-Glo luminescence, qHTS (AID 1347066; cut-off not given, nearly all actives have AC50 up to about 30 µM;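 note: cells exposed to compound for 48 hours before readout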)", "settings": "SU-DIPG-VI viability, CellTiter-Glo ATP luminescence"}, "[2]": {"test": "growth inhibition of DIPG cells – cell-based, MIPE5.0 library, qHTS (AID 1347068; cut-off not given, nearly all actives have IC50 up to about 30 µM)", "settings": "SU-DIPG-XXV viability"}, "[3]": {"test": "blockers of cellular phospholipid synthesis – cell-based, LOPAC library, screen 4, primary screen (AID 1347384; call rule not given here)", "settings": "animal cells, phospholipid biosynthesis inhibition screen; at 10 µM"}, "[4]": {"test": "MELAS cybrid and Rieske KO viability enhancers – cell-based, MELAS cybrids, Rieske KO mouse fibroblasts, CellTiter-Glo, primary screen (AID 1508586;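 active = mean z-score across replicates of 1.96 or higher in either the MELAS or the Rieske mutant cell line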;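 note: z relative to plate mean and SD of compound and empty wells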)", "settings": "low glucose"}, "[5]": {"biological_target": "NAD(+) hydrolase SARM1 (Homo sapiens) (UniProt Q6SZW1)", "sequence (Q6SZW1 whole entry, looked up)": "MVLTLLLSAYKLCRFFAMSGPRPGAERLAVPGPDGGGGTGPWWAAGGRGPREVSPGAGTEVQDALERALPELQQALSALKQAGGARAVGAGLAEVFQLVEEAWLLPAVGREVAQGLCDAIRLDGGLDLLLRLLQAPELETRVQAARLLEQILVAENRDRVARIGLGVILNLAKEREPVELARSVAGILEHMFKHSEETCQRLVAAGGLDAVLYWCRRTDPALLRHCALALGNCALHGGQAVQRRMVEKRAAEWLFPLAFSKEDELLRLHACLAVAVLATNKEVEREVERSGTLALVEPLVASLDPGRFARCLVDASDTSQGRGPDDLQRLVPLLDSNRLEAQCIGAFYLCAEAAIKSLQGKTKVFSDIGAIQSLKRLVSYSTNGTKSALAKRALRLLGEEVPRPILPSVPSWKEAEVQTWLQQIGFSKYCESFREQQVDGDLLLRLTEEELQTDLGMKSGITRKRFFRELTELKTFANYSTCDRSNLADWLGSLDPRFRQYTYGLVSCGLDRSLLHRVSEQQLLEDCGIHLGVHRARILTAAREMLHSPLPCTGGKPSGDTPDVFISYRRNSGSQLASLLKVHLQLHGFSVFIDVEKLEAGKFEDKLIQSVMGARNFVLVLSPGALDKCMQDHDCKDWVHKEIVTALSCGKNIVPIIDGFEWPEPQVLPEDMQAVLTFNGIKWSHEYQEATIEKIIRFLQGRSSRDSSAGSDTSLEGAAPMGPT", "test": "blocking NAD cleavage by SARM1 SAM-TIR – cell lysate, NAD-Glo luminescence (AID 1508614;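 active = compound whose remaining NAD level is above about 45 nM, limit read from the data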)", "settings": "SAM-TIR HEK293T lysate NADase, at 1 µM, stronger effect = higher value"}, "[6]": {"biological_target": "Mitogen-activated protein kinase 7 (Homo sapiens) (UniProt Q13164)", "sequence (Q13164 whole entry, looked up, the tested form may be a part)": "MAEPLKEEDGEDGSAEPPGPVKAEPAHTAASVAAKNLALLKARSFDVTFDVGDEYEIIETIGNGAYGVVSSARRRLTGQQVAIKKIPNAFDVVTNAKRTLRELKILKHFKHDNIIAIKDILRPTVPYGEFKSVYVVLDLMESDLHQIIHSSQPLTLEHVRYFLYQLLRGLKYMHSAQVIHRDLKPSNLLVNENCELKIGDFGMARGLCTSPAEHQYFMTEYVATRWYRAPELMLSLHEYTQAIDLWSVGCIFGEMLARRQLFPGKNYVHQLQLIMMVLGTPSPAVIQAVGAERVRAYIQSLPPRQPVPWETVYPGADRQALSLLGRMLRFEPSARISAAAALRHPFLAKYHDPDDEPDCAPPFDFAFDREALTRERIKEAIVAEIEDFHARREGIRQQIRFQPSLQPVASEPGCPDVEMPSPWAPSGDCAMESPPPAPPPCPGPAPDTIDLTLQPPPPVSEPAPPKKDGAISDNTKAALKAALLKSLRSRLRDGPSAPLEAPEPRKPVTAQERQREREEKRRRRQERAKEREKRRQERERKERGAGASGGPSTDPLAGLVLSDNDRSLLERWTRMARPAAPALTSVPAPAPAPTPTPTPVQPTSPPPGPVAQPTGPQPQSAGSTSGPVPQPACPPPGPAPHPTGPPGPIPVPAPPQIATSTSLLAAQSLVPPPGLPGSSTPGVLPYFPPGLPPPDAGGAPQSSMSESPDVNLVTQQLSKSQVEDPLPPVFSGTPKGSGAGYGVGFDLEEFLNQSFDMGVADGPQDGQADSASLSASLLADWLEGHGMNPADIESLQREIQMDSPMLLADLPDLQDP", "test": "Gal4-ERK5 driven luciferase induction – cell-based, HTS, primary screen (AID 1508626;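 active = luciferase signal above three times the same-plate solvent-only control wells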;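 note: luciferase driven by Gal4-ERK5 fusion binding five Gal4 sites before minimal TATA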)", "settings": "HeLa Gal4-ERK5 transactivation, 18 h, at 5 µM, stronger effect = higher value"}, "[7]": {"test": "galactose survival enhancers in mitochondrial complex I cybrids – cell-based, galactose medium, ATP luminescence, primary screen (AID 1645843;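 active = z-score of at least 1.8 in each of two replicates, scored against plate mean and spread of sample wells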;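 note: positive z means more ATP and so rescue of galactose-driven cybrid death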)", "settings": "complex I mutant cybrid cells, 72 h, stronger effect = higher value"}, "[8]": {"test": "viability loss with induced miR-34 in A549 – imaging, A549 dox-inducible miR-34, nuclei and caspase counts, primary screen (AID 1347080;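 active = compounds whose cell count with miR-34 switched on is under 0.7 times the count with it off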)", "settings": "A549 miR-34 inducible, Hoechst nuclei count, 48 h"}, "[9]": {"test": "compounds altering HSF1 focus formation in cells – imaging, Selleck Cancer Library (AID 1347162; in the data active = plate-normalised HSF1 focus index below about 0.46)", "settings": "human cells, HSF1 nuclear foci imaging, at 10 µM; SSMD: measured here: HSF1 foci SSMD mean; cell count: measured here: cell number; plate-normalised HSF1 focus index: stronger effect = lower value"}, "[10]": {"test": "drug combination growth inhibition, ovarian cancer – cell-based, oncology-focused library, rucaparib conditional, profiling panel (AID 1508598)", "settings": "patient-derived ovarian cancer cells, CellTiter-Glo viability, 144 h, stronger effect = lower value"}, "[11]": {"settings": "MELAS cybrid survival, CellTiter-Glo 48 h, stronger effect = higher value"}, "[12]": {"settings": "Rieske KO mouse fibroblast survival, CellTiter-Glo 72 h"}, "[13]": {"settings": "stronger effect = lower value, cell number ratio, induced over uninduced"}, "[14]": {"settings": "measured here: relative caspase fold change +Dox/-Dox"}, "[15]": {"settings": "measured here: total cells with miR-34 induction, stronger effect = lower value"}, "[16]": {"settings": "measured here: total cells without miR-34 induction"}},
  "note": "Where “and” joins values, the source holds several entries; their conditions need not be identical. Equal values may be shown once. Inconclusive results are not listed. Calls of active or inactive are those of the source.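 Rule for the calls, unless noted: active = normalized viability below 100% at a tested concentration; inactive = the rest.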",
  "data": [
    {"compound": "C[C@](N)(Cc1ccc(O)c(O)c1)C(=O)O", "values": [
      {"measurement": "outcome", "setting": "[1]", "value": "inactive"},
      {"measurement": "outcome", "setting": "[2]", "value": "inactive"},
      {"measurement": "outcome", "setting": "[3]", "value": "inactive"},
      {"measurement": "z-score", "setting": "[4]; [11]", "value": "-1.52 (inactive) and -0.0357 (inactive)"},
      {"measurement": "z-score", "setting": "[4]; [12]", "value": "-0.276 and -0.892"},
      {"measurement": "remaining NAD", "setting": "[5]", "value": "10 nM (inactive)"},
      {"measurement": "luciferase signal", "setting": "[6]", "value": "68 AU (inactive)"},
      {"measurement": "z-score", "setting": "[7]", "value": "-1.24 (inactive) and -0.53 (inactive) and -0.665 (inactive)"}
    ]},
    {"compound": "O=c1[nH]cnc2c1ncn2[C@H]1CC[C@@H](CO)O1", "values": [
      {"measurement": "outcome", "setting": "[1]", "value": "inactive"},
      {"measurement": "fold change", "setting": "[8]; [13]", "value": "0.88 (inactive) and 0.877 (inactive)"},
      {"measurement": "fold change", "setting": "[8]; [14]", "value": "1.12 and 1.04"},
      {"measurement": "cell count", "setting": "[8]; [15]", "value": "8250 and 10000"},
      {"measurement": "cell count", "setting": "[8]; [16]", "value": "9380 and 11400"},
      {"measurement": "z-score", "setting": "[4]; [11]", "value": "-0.8 (inactive) and -0.278 (inactive)"},
      {"measurement": "z-score", "setting": "[4]; [12]", "value": "-0.19 and -0.4"},
      {"measurement": "z-score", "setting": "[7]", "value": "0.385 (inactive)"}
    ]},
    {"compound": "CS(=O)(=O)c1ccc([C@@H](O)[C@@H](CO)NC(=O)C(Cl)Cl)cc1", "values": [
      {"measurement": "outcome", "setting": "[1]", "value": "inactive"},
      {"measurement": "fold change", "setting": "[8]; [13]", "value": "0.9 (inactive) and 0.984 (inactive)"},
      {"measurement": "fold change", "setting": "[8]; [14]", "value": "1.05 and 2.01"},
      {"measurement": "cell count", "setting": "[8]; [15]", "value": "7540 and 11000"},
      {"measurement": "cell count", "setting": "[8]; [16]", "value": "8380 and 11100"},
      {"measurement": "z-score", "setting": "[4]; [11]", "value": "0.78 (inactive)"},
      {"measurement": "z-score", "setting": "[4]; [12]", "value": -3.27},
      {"measurement": "remaining NAD", "setting": "[5]", "value": "23 nM (inactive)"},
      {"measurement": "luciferase signal", "setting": "[6]", "value": "44 AU (inactive)"}
    ]},
    {"compound": "COC(=O)C1=C(C)NC(C)=C(C(=O)OC(C)C)C1c1cccc2nonc12", "note": "(configuration not stated)", "values": [
      {"measurement": "outcome", "setting": "[1]", "value": "inactive"},
      {"measurement": "cell count", "setting": "[8]; [15]", "value": "7780 and 7900 and 7270"},
      {"measurement": "z-score", "setting": "[4]; [11]", "value": "-0.382 (inactive) and 0.324 (inactive)"},
      {"measurement": "z-score", "setting": "[4]; [12]", "value": "1.22 and 0.935"},
      {"measurement": "remaining NAD", "setting": "[5]", "value": "10 nM (inactive)"},
      {"measurement": "z-score", "setting": "[7]", "value": "1.15 (inactive)"}
    ]},
    {"compound": "COCCCC/C(=N\\OCCN)c1ccc(C(F)(F)F)cc1", "values": [
      {"measurement": "outcome", "setting": "[1]", "value": "inactive"},
      {"measurement": "fold change", "setting": "[8]; [13]", "value": "0.98 (inactive) and 0.926 (inactive) and 0.976 (inactive)"},
      {"measurement": "fold change", "setting": "[8]; [14]", "value": "1.02 and 0.609 and 0.939"},
      {"measurement": "cell count", "setting": "[8]; [15]", "value": "9020 and 8820 and 7770"},
      {"measurement": "cell count", "setting": "[8]; [16]", "value": "9200 and 9520 and 7960"},
      {"measurement": "outcome", "setting": "[3]", "value": "inactive"},
      {"measurement": "z-score", "setting": "[4]; [11]", "value": "0.622 (inactive)"},
      {"measurement": "z-score", "setting": "[4]; [12]", "value": -0.626},
      {"measurement": "remaining NAD", "setting": "[5]", "value": "10 nM (inactive)"},
      {"measurement": "luciferase signal", "setting": "[6]", "value": "88 AU (inactive)"},
      {"measurement": "z-score", "setting": "[7]", "value": "-0.665 (inactive) and -0.645 (inactive)"}
    ]},
    {"compound": "CC(c1cc2ccccc2s1)N(O)C(N)=O", "note": "(configuration not stated)", "values": [
      {"measurement": "outcome", "setting": "[1]", "value": "inactive"},
      {"measurement": "SSMD", "setting": "[9]", "value": 2.48},
      {"measurement": "cell count", "setting": "[9]", "value": 7010},
      {"measurement": "plate-normalised HSF1 focus index", "setting": "[9]", "value": "1.14 (inactive)"},
      {"measurement": "z-score", "setting": "[4]; [11]", "value": "-0.393 (inactive) and -0.528 (inactive) and -0.827 (inactive)"},
      {"measurement": "z-score", "setting": "[4]; [12]", "value": "0.713 and 0.986 and 1.26"},
      {"measurement": "viability", "setting": "[10]; at 0.000305 µM, OCI-C5x cells, with rucaparib 10 µM, 100% = cells with rucaparib alone", "value": "111% (inactive)"},
      {"measurement": "viability", "setting": "[10]; at 0.000305 µM, OCI-C5x cells, without rucaparib", "value": "124% (inactive)"},
      {"measurement": "viability", "setting": "[10]; at 0.000305 µM, OCI-P5x cells, with rucaparib 20 µM, 100% = cells with rucaparib alone", "value": "77.5% (active)"},
      {"measurement": "viability", "setting": "[10]; at 0.000305 µM, OCI-P5x cells, without rucaparib", "value": "83.5% (active)"},
      {"measurement": "viability", "setting": "[10]; at 0.00122 µM, OCI-C5x cells, with rucaparib 10 µM, 100% = cells with rucaparib alone", "value": "98.9% (active)"},
      {"measurement": "viability", "setting": "[10]; at 0.00122 µM, OCI-C5x cells, without rucaparib", "value": "121% (inactive)"},
      {"measurement": "viability", "setting": "[10]; at 0.00122 µM, OCI-P5x cells, with rucaparib 20 µM, 100% = cells with rucaparib alone", "value": "61% (active)"},
      {"measurement": "viability", "setting": "[10]; at 0.00122 µM, OCI-P5x cells, without rucaparib", "value": "79.9% (active)"},
      {"measurement": "viability", "setting": "[10]; at 0.00488 µM, OCI-C5x cells, with rucaparib 10 µM, 100% = cells with rucaparib alone", "value": "128% (inactive)"},
      {"measurement": "viability", "setting": "[10]; at 0.00488 µM, OCI-C5x cells, without rucaparib", "value": "122% (inactive)"},
      {"measurement": "viability", "setting": "[10]; at 0.00488 µM, OCI-P5x cells, with rucaparib 20 µM, 100% = cells with rucaparib alone", "value": "48.8% (active)"},
      {"measurement": "viability", "setting": "[10]; at 0.00488 µM, OCI-P5x cells, without rucaparib", "value": "63.4% (active)"},
      {"measurement": "viability", "setting": "[10]; at 0.0195 µM, OCI-C5x cells, with rucaparib 10 µM, 100% = cells with rucaparib alone", "value": "119% (inactive)"},
      {"measurement": "viability", "setting": "[10]; at 0.0195 µM, OCI-C5x cells, without rucaparib", "value": "125% (inactive)"},
      {"measurement": "viability", "setting": "[10]; at 0.0195 µM, OCI-P5x cells, with rucaparib 20 µM, 100% = cells with rucaparib alone", "value": "47.6% (active)"},
      {"measurement": "viability", "setting": "[10]; at 0.0195 µM, OCI-P5x cells, without rucaparib", "value": "63.9% (active)"},
      {"measurement": "viability", "setting": "[10]; at 0.0781 µM, OCI-C5x cells, with rucaparib 10 µM, 100% = cells with rucaparib alone", "value": "103% (inactive)"},
      {"measurement": "viability", "setting": "[10]; at 0.0781 µM, OCI-C5x cells, without rucaparib", "value": "125% (inactive)"},
      {"measurement": "viability", "setting": "[10]; at 0.0781 µM, OCI-P5x cells, with rucaparib 20 µM, 100% = cells with rucaparib alone", "value": "97.3% (active)"},
      {"measurement": "viability", "setting": "[10]; at 0.0781 µM, OCI-P5x cells, without rucaparib", "value": "118% (inactive)"},
      {"measurement": "viability", "setting": "[10]; at 0.313 µM, OCI-C5x cells, with rucaparib 10 µM, 100% = cells with rucaparib alone", "value": "113% (inactive)"},
      {"measurement": "viability", "setting": "[10]; at 0.313 µM, OCI-C5x cells, without rucaparib", "value": "121% (inactive)"},
      {"measurement": "viability", "setting": "[10]; at 0.313 µM, OCI-P5x cells, with rucaparib 20 µM, 100% = cells with rucaparib alone", "value": "115% (inactive)"},
      {"measurement": "viability", "setting": "[10]; at 0.313 µM, OCI-P5x cells, without rucaparib", "value": "123% (inactive)"}
    ]}
  ]
}
